The record followed here is PubChem BioAssay (Tox21).

The structures appear in SMILES notation. Unmarked numbers belong to inactive results. Records with an inconclusive call do not appear. Active and inactive are the calls of the source. Unless noted, calls follow the shape of the dose curve; as a rule, active = well fitted curve in the direction sought with a large enough effect in the repeat runs; inconclusive = weak or mixed curves; inactive = flat fitted curve, though single readings scatter.

Experiment [1] in a line: qHTS assay to test for compound auto fluorescence at 535 nm (green) in HEK293 cells (AID 720680). In general terms: Quantitative high-throughput screening tests each substance at several concentrations.
Experiment [2] is described as follows: qHTS assay to test for compound auto fluorescence at 460 nm (blue) in HEK293 cell free culture (AID 720681). In short, it runs like this:
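Test compounds were pinned into cell-free culture medium (DMEM with 10% FBS) and fluorescence was read directly at Ex/Em 405/460 nm. Signals were expressed as fluorescence equivalents of triamterene, with DMSO vehicle as control.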

The nature of experiment [3]: qHTS assay to test for compound auto fluorescence at 535 nm (green) in HEK293 cell free culture (AID 720682). The procedure, abridged: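 Compounds were pin-transferred into cell-free DMEM with 10% FBS, and green fluorescence was read at excitation 485 nm and emission 535 nm. Intensities were expressed as fluorescein-equivalent values.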
Experiment [4] is described as follows: qHTS assay to test for compound auto fluorescence at 590 nm (red) in HEK293 cell free culture (AID 720683). In short, it runs like this:
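Tox21 10K library compounds were pinned into cell-free DMEM with 10% FBS and fluorescence was read at excitation 540 nm. Activity is expressed as Rose Bengal sodium equivalency.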

Experiment [5] is described as follows: qHTS assay to test for compound auto fluorescence at 590 nm (red) in HepG2 cell free culture (AID 720684). The procedure, abridged:
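Ex 540 / Em 590 nm read of compound in cell-free MEM (10% FBS). Rose Bengal sodium reference.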

The nature of experiment [6]: qHTS assay to test for compound auto fluorescence at 460 nm (blue) in HepG2 cell free culture (AID 720685). In short, it runs like this: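 Cell-free plates of MEM plus 10% FBS received 23 nL compound or DMSO vehicle; blue-channel (405/460 nm) intensity scored against triamterene as reference fluorophore.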
A short description of experiment [7]: qHTS assay to test for compound auto fluorescence at 535 nm (green) in HepG2 cell free culture (AID 720686).
Experiment [8] is described as follows: qHTS assay to test for compound auto fluorescence at 460 nm (blue) in HepG2 cells (AID 720687). The procedure, abridged: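 Cells (2,000/well in MEM with 10% FBS) attached overnight at 37 C, then were exposed to compound or DMSO for 1 hr at 37 C, 5% CO2. Fluorescence read at Ex/Em 405/460 nm, expressed as triamterene-equivalent signal.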
Experiment [9] has as its target Glucocorticoid receptor (Homo sapiens) (UniProt P04150). The experiment in a line: qHTS assay to identify small molecule agonists of the glucocorticoid receptor (GR) signaling pathway (AID 720691; active = well fitted activation curve with a large enough effect in the signal ratio in the repeat runs, not every such curve was filed as active; the % refers to the signal ratio). The settings on record: GR-bla HeLa, beta-lactamase reporter ratio, 18 h; activation: at 62.4 µM (top of the series). In short, it runs like this: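 Cells: GR-bla HeLa, endogenous GR with stably integrated GRE-beta-lactamase reporter. Treatment 18 h, 37 C, compounds delivered in DMSO. Detection via LiveBLAzer B/G FRET substrate, 2 h RT, fluorescence intensity.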

Experiment [10] has the same target. Nature of the experiment: qHTS assay to identify small molecule antagonists of the glucocorticoid receptor (GR) signaling pathway (AID 720692; active = well fitted inhibition curve with a large enough effect in the signal ratio in the repeat runs, not every such curve was filed as active; the % refers to the signal ratio; also: potency is read from the fitted curve at half-maximal effect). The procedure, abridged: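 Quantitative HTS in antagonist format: HeLa cells expressing endogenous GR and a stably integrated GRE-bla reporter, stimulated with 5 nM dexamethasone (final) alongside test compounds for 18 h.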
% is scaled to controls: 0 for no effect and ±100 for the full control effect.

Sequence of Glucocorticoid receptor (Homo sapiens) (P04150 whole entry, looked up): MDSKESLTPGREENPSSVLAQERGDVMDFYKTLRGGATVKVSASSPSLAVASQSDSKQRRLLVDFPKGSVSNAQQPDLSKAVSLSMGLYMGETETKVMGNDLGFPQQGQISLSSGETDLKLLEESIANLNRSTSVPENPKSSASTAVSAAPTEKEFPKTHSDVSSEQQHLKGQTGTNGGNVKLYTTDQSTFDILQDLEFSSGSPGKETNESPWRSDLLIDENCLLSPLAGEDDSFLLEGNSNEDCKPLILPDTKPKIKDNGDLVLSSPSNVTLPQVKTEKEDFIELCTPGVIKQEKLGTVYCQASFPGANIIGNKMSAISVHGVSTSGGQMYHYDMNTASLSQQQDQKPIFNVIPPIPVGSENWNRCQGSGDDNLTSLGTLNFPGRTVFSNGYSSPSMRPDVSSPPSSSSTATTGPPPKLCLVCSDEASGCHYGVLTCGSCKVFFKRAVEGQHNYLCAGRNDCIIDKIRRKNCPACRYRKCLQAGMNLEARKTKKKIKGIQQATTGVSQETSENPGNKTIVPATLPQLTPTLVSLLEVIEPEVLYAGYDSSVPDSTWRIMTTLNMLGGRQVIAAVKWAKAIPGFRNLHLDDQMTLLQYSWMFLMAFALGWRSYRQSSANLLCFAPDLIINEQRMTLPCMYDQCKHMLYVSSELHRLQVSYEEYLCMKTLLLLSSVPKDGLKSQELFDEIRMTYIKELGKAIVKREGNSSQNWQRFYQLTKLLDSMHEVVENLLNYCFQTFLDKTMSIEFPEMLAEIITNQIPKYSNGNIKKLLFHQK

Turning to `CC(C)CCCCCCCCCCCCCCC(=O)O`, the compound was called inactive in experiment [1] and in experiment [3]. Also, the Potency entry in experiment [2], in [4], in [5], in [6], in experiment [7] and in experiment [8] was “inactive” each time. Also, the Potency entry in experiment [9] and in experiment [10] was “inactive” each time.

Regarding `CCc1cc(Cc2cc(CC)c(N)c(CC)c2)cc(CC)c1N`, the result in experiment [1] and in experiment [3] was inactive. Moreover, the Potency result in experiment [2], in experiment [4], in [5], in [6], in [7] and in experiment [8] was “inactive” in each case. Also, the Potency in [10] is 43.6 µM (active).

As for `Cc1ccc(O)c2ncccc12`, the compound was called inactive in experiment [1] and in experiment [3]. Further, the Potency entry in experiment [2], in [4], in experiment [5], in [6], in experiment [7] and in experiment [8] was “inactive” each time. The Potency entry in experiment [10] is “inactive”.

As to `CCN(C(=O)c1cc(C)cc(OC[C@H](C)Nc2ccncc2)c1)C(C)C`, the outcome in experiment [1] and in [3] was inactive. The Potency entry in [2], in experiment [4], in [5], in experiment [6], in experiment [7] and in experiment [8] was “inactive” in each case. Further, in experiment [10], the Potency entry was “inactive”.

With `CC1=NC(C)OC1C` (centres undefined), the outcome in experiment [1] and in [3] was inactive. Moreover, the Potency entry in experiment [2], in [4], in experiment [5], in [6], in experiment [7] and in [8] was “inactive” each time. Further, in experiment [9], the Potency result was “inactive”. The Potency in [10] was 34.7 µM (active).

Regarding `Cc1ccc(O)c(C(C)(C)C)c1`, the call in experiment [1] and in experiment [3] was inactive. For the same compound, the Potency result in experiment [2], in [4], in experiment [5], in experiment [6], in [7] and in experiment [8] was “inactive” each time. Besides, the Potency entry in experiment [10] is “inactive”.

With `CCCC/C=C/CCCCO`, the call in experiment [1] and in [3] was inactive. The Potency entry in experiment [2], in experiment [4], in experiment [5], in experiment [6], in experiment [7] and in experiment [8] was “inactive” each time. For the same compound, the Potency result in [9] and in [10] was “inactive” in each case.

As to `C[n+]1ccn(Cc2ccccc2)c1`, the compound was classed as inactive in [1] and in [3]. For the same compound, the Potency result in [2], in [4], in [5], in [6], in [7] and in [8] was “inactive” in each case. In addition, the Potency result in experiment [9] and in experiment [10] was “inactive” throughout.

`COc1c(C)c2c(c(O)c1C/C=C(\C)CCC(=O)O)C(=O)OC2`: the fluorescence, % of fluorescent control was -0.004% [at 18.6 µM] in [2], 0.195% [at 18.6 µM] in [4], 0.227% [at 18.6 µM] in [6] and -0.0404% [at 18.6 µM] in experiment [8]. The activity change in experiment [3] was -0.148% [at 18.6 µM]. The fluorescence, % of Rose Bengal in experiment [5] is 0.0127% [at 18.6 µM]. Besides, the fluorescence, % of fluorescein control in [7] was -0.0501% [at 18.6 µM].

In the case of `COC(=O)C1=C(C)NC(C)=C(C(=O)OCC(C)C)C1c1ccccc1[N+](=O)[O-]` (centres undefined), the call in experiment [1] and in experiment [3] was inactive. Also, the Potency result in experiment [2], in [4], in [5], in experiment [6], in experiment [7] and in experiment [8] was “inactive” throughout. The Potency in experiment [10] was 24.5 µM (active).

Take `c1cc(C(c2ccc(OCC3CO3)cc2)c2ccc(OCC3CO3)cc2)ccc1OCC1CO1` (centres undefined): the outcome in experiment [1] and in [3] was inactive. The Potency entry in [2], in experiment [4], in experiment [5], in experiment [6], in experiment [7] and in [8] was “inactive” in each case. Also, the Potency result in [9] was “inactive”. In addition, the Potency in experiment [10] is 49 µM (active).

For `Cc1cccc(S(=O)(=O)O)c1C`, the call in experiment [1] and in experiment [3] was inactive. The Potency entry in experiment [2], in experiment [4], in experiment [5], in [6], in [7] and in experiment [8] was “inactive” each time. In addition, the Potency result in experiment [9] and in [10] was “inactive” in each case.

For the compound `CCC(N)(CO)CO`, the compound was classed as inactive in [1] and in [3]. The Potency entry in experiment [2], in experiment [4], in experiment [5], in experiment [6], in experiment [7] and in experiment [8] was “inactive” each time. Besides, the Potency entry in experiment [9] and in experiment [10] was “inactive” in each case.

For `CC(=O)S[C@@H]1CC2=CC(=O)CC[C@]2(C)[C@H]2CC[C@@]3(C)[C@@H](CC[C@@]34CCC(=O)O4)[C@H]12`, the compound was classed as inactive in [1] and in experiment [3]. Also, the Potency result in experiment [2], in experiment [4], in experiment [5], in [6], in experiment [7] and in experiment [8] was “inactive” throughout. Besides, the Potency in [10] was 5.35 µM (active).

Turning to `O=c1c(-c2ccccc2)c1-c1ccccc1`, the call in [1] and in experiment [3] was inactive. Moreover, the Potency entry in experiment [2], in experiment [4], in [5], in [6], in [7] and in experiment [8] was “inactive” each time. Also, the Potency in [10] was 23.9 µM (active).

`CCCCC(CC)COP(=O)(O)OCC(CC)CCCC` (centres undefined): the call in experiment [1] and in experiment [3] was inactive. For the same compound, the Potency entry in experiment [2], in [4], in [5], in experiment [6], in [7] and in experiment [8] was “inactive” in each case. For the same compound, the Potency in experiment [10] was 49.1 µM (active).

With `CC(=O)SC[C@@H](Cc1ccccc1)C(=O)NCC(=O)OCc1ccccc1`, in experiment [1], the fluorescence, % of fluorescein was -0.0812% [at 18.6 µM]. For the same compound, the fluorescence, % of fluorescent control in [2] is 0.0019% [at 18.6 µM]; in experiment [4], 0.587% [at 18.6 µM]; in experiment [6], -0.074% [at 18.6 µM]; in [8], 0.351% [at 18.6 µM]. Besides, in experiment [3], the activity change is -0.0233% [at 18.6 µM]. The fluorescence, % of Rose Bengal in [5] is -0.444% [at 18.6 µM]. Also, the fluorescence, % of fluorescein control in experiment [7] was -0.0189% [at 18.6 µM]. Further, the Potency entry in experiment [9] and in experiment [10] was “inactive” throughout.
